About 79,000 compounds went through this panel and 15% of them were active in at least one assay; those are over-represented in the sample as a whole. Unmarked numbers belong to inactive results. Calls of active or inactive are those of the source. No stated cut-off is given here; in the data, active means growth inhibition above about 70%; inactive means the rest.

A short description of assay [1]: NCI Yeast Anticancer Drug Screen. Data for the rad50 strain (AID 155).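 Further: 0% = growth of vehicle-only cultures of the same strain.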 The following applies: S. cerevisiae rad50 strain growth inhibition, active compounds read high. The procedure, abridged: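 Growth of the mutant yeast was measured after compound exposure and referenced to vehicle-treated cultures.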
Assay [2] is described as follows: NCI Yeast Anticancer Drug Screen. Data for the mec2-1 strain (AID 157). The settings on record: S. cerevisiae mec2-1 strain, active compounds read high. The procedure, abridged: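 Cells of the genetically defined mec2-1 yeast strain are incubated with test compound. Inhibition of growth is calculated against vehicle-treated controls.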
The nature of assay [3]: NCI Yeast Anticancer Drug Screen. Data for the sgs1 mgt1 strain (AID 161).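 Further: 0% = growth of cultures given vehicle only.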 The following applies: S. cerevisiae sgs1 mgt1 strain, active compounds read high. The method, boiled down: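 Test agents were incubated with a DNA-repair-mutant yeast strain. Growth was then read and compared against vehicle-treated controls.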
Assay [4] in a line: NCI Yeast Anticancer Drug Screen. Data for the cln2 rad14 strain (AID 165).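 Further: 0% = growth equal to vehicle treated cultures.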 The following applies: S. cerevisiae cln2 rad14 strain, active compounds read high. The procedure, abridged: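 The screen exposed genetically defined yeast (cln2 rad14) to test compounds and scored growth inhibition relative to vehicle-treated controls.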
Assay [5] can be described thus: NCI Yeast Anticancer Drug Screen. Data for the bub3 strain (AID 167). The following applies: S. cerevisiae bub3 mutant strain, active compounds read high. The method, boiled down:
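Whole-cell yeast assay. The mutant strain was incubated with compounds, and growth inhibition was determined by comparison with vehicle-treated cells.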

A short description of assay [6]: NCI Yeast Anticancer Drug Screen. Data for the mlh1 rad18 strain (AID 175). The settings on record: S. cerevisiae mlh1 rad18 strain growth inhibition, active compounds read high. The method, boiled down: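 Compound-treated yeast growth, normalised to vehicle controls. Strain bears defined DNA repair mutations.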
Where [7] appears, read: at 5.0 µM (retest, dose inferred, filed as 0.5).
[8] abbreviates: at 50.0 µM (retest, dose inferred, filed as 5.0).

For `CCOC(=O)C(N=Nc1ccc(Br)c(C)c1)C(C)=O` (configuration not stated), the growth inhibition in assay [1] (setting [7]) was -4%; in assay [1] (setting [8]), 81% (active); in assay [1] (at 50.0 µM), 92.2% (active); in assay [2] (setting [7]), -7%; in assay [2] (setting [8]), 27%; in assay [2] (at 50.0 µM), 84.1% (active). Moreover, the growth inhibition in assay [3] (setting [7]) was 1%; in assay [3] (setting [8]), 92% (active); in assay [3] (at 50.0 µM), 98% (active); in assay [4] (setting [7]), 11%; in assay [4] (setting [8]) it was 50%; in assay [4] (at 50.0 µM), 76.8% (active). In addition, the growth inhibition in assay [5] (setting [7]) is -6%; in assay [5] (setting [8]) it was 64%; in assay [5] (at 50.0 µM) it was 88% (active); in assay [6] (setting [7]) it was 4%; in assay [6] (setting [8]) it was 88% (active); in assay [6] (at 50.0 µM) it was 97.5% (active).

On to `C[C@]12C[C@H](c3ccccc3)Nc3ccccc3N1C(c1ccccc1)=NO2`, for which the growth inhibition in assay [1] (setting [7]) was 0%; in assay [1] (setting [8]) it was 83% (active); in assay [1] (at 50.0 µM) it was 64.5%; in assay [2] (setting [7]), -13%; in assay [2] (setting [8]) it was 80% (active); in assay [2] (at 50.0 µM), 59.7%. The growth inhibition in assay [3] (setting [7]) is 21%; in assay [3] (setting [8]), 80% (active); in assay [3] (at 50.0 µM), 81.5% (active); in assay [4] (setting [7]) it was 9%; in assay [4] (setting [8]), 74% (active); in assay [4] (at 50.0 µM), 54.4%. The growth inhibition was 6% in assay [5] (setting [7]); 87% (active) in assay [5] (setting [8]); 67.4% in assay [5] (at 50.0 µM); -8% in assay [6] (setting [7]); 88% (active) in assay [6] (setting [8]); 71% (active) in assay [6] (at 50.0 µM).

For `CCN(c1ccc(C=O)cc1)c1ccc([N+](=O)[O-])cc1[N+](=O)[O-]`, the growth inhibition in assay [1] (setting [7]) was 3%; in assay [1] (setting [8]) it was 33%; in assay [1] (at 50.0 µM), 50.5%; in assay [2] (setting [7]), -1%; in assay [2] (setting [8]), 30%; in assay [2] (at 50.0 µM), 26.2%. For the same molecule, the growth inhibition in assay [3] (setting [7]) is 3%; in assay [3] (setting [8]), 70% (active); in assay [3] (at 50.0 µM), 74% (active); in assay [4] (setting [7]), 1%; in assay [4] (setting [8]), 11%; in assay [4] (at 50.0 µM), 18.2%. In addition, the growth inhibition was 2% in assay [5] (setting [7]); 23% in assay [5] (setting [8]); 7.85% in assay [5] (at 50.0 µM); 8% in assay [6] (setting [7]); 59% in assay [6] (setting [8]); 38.7% in assay [6] (at 50.0 µM).

For the molecule `c1ccc(CSc2nnc(SCc3ccccc3)c3[nH]cnc23)cc1`, the growth inhibition is -3% in assay [1] (setting [7]); 33% in assay [1] (setting [8]); 61.4% in assay [1] (at 50.0 µM); -7% in assay [2] (setting [7]); 38% in assay [2] (setting [8]); 46.9% in assay [2] (at 50.0 µM). For the same molecule, the growth inhibition in assay [3] (setting [7]) was -1%; in assay [3] (setting [8]), 45%; in assay [3] (at 50.0 µM), 46.1%; in assay [4] (setting [7]), -4%; in assay [4] (setting [8]) it was 23%; in assay [4] (at 50.0 µM), 56%. Besides, the growth inhibition in assay [5] (setting [7]) was -3%; in assay [5] (setting [8]), 45%; in assay [5] (at 50.0 µM), 50.1%; in assay [6] (setting [7]) it was -6%; in assay [6] (setting [8]), 34%; in assay [6] (at 50.0 µM), 11.9%.

Consider `C=C1CC(Cn2cc(Br)c(=O)[nH]c2=O)(c2ccc(Br)cc2)OC1=O` (configuration not stated), for which the growth inhibition is 14% in assay [1] (setting [7]); 98% (active) in assay [1] (setting [8]); 97.8% (active) in assay [1] (at 50.0 µM); 30% in assay [2] (setting [7]); 98% (active) in assay [2] (setting [8]); 98.7% (active) in assay [2] (at 50.0 µM). Further, the growth inhibition in assay [3] (setting [7]) is 29%; in assay [3] (setting [8]), 98% (active); in assay [3] (at 50.0 µM) it was 97.8% (active); in assay [4] (setting [7]) it was 19%; in assay [4] (setting [8]), 90% (active); in assay [4] (at 50.0 µM), 97.2% (active). Besides, the growth inhibition is 4% in assay [5] (setting [7]); 97% (active) in assay [5] (setting [8]); 97.2% (active) in assay [5] (at 50.0 µM); 40% in assay [6] (setting [7]); 99% (active) in assay [6] (setting [8]); 98.7% (active) in assay [6] (at 50.0 µM).

Take `COC12CC(=O)C(C(C)=O)=C(O)C1(C)c1c(OC(C)=O)c(C)c(O)c(C(C)=O)c1O2` (configuration not stated): the growth inhibition in assay [1] (setting [7]) is 17%; in assay [1] (setting [8]), 57%; in assay [1] (at 50.0 µM), 45.1%; in assay [2] (setting [7]) it was 14%; in assay [2] (setting [8]) it was 63%; in assay [2] (at 50.0 µM), 52.3%. Also, the growth inhibition was 31% in assay [3] (setting [7]); 73% (active) in assay [3] (setting [8]); 19.2% in assay [3] (at 50.0 µM); 19% in assay [4] (setting [7]); 50% in assay [4] (setting [8]); 41% in assay [4] (at 50.0 µM). The growth inhibition is 62% in assay [5] (setting [7]); 92% (active) in assay [5] (setting [8]); 43.5% in assay [5] (at 50.0 µM); 19% in assay [6] (setting [7]); 64% in assay [6] (setting [8]); 92.8% (active) in assay [6] (at 50.0 µM).

In the case of `O=C1c2ccc3c4ccccc4n(Cc4ccccc4)c3c2C(=O)N1c1ccccc1`, the growth inhibition in assay [1] (setting [7]) is 87% (active); in assay [1] (setting [8]), 87% (active); in assay [1] (at 50.0 µM), 92% (active); in assay [2] (setting [7]), 62%; in assay [2] (setting [8]), 62%; in assay [2] (at 50.0 µM) it was 93.4% (active). Besides, the growth inhibition is 39% in assay [3] (setting [7]); 39% in assay [3] (setting [8]); 92.5% (active) in assay [3] (at 50.0 µM); 75% (active) in assay [4] (setting [7]); 75% (active) in assay [4] (setting [8]); 92.2% (active) in assay [4] (at 50.0 µM). Besides, the growth inhibition is 80% (active) in assay [5] (setting [7]); 80% (active) in assay [5] (setting [8]); 91.5% (active) in assay [5] (at 50.0 µM); 47% in assay [6] (setting [7]); 47% in assay [6] (setting [8]); 91.3% (active) in assay [6] (at 50.0 µM).

In the case of `COC(=O)C1(Cc2ccccc2)Cc2c(C)ccc(C)c2C1=O` (configuration not stated), the growth inhibition is -4% in assay [1] (setting [7]); 12% in assay [1] (setting [8]); 43.1% in assay [1] (at 50.0 µM); -3% in assay [2] (setting [7]); 16% in assay [2] (setting [8]); 19.2% in assay [2] (at 50.0 µM). Further, the growth inhibition in assay [3] (setting [7]) is 13%; in assay [3] (setting [8]), 42%; in assay [3] (at 50.0 µM) it was 61.6%; in assay [4] (setting [7]), -1%; in assay [4] (setting [8]) it was 2%; in assay [4] (at 50.0 µM), 39.2%. Further, the growth inhibition was 28% in assay [5] (setting [7]); 62% in assay [5] (setting [8]); 64.2% in assay [5] (at 50.0 µM); -2% in assay [6] (setting [7]); 13% in assay [6] (setting [8]); 70.2% (active) in assay [6] (at 50.0 µM).

Turning to `CC(=O)N(N)c1ccccc1`, the growth inhibition is 8% in assay [1] (setting [7]); 56% in assay [1] (setting [8]); 57.5% in assay [1] (at 50.0 µM); 0% in assay [2] (setting [7]); 42% in assay [2] (setting [8]); 32.2% in assay [2] (at 50.0 µM). Besides, the growth inhibition in assay [3] (setting [7]) is 4%; in assay [3] (setting [8]), 53%; in assay [3] (at 50.0 µM), 33.3%; in assay [4] (setting [7]), 4%; in assay [4] (setting [8]) it was 51%; in assay [4] (at 50.0 µM) it was 57.7%. The growth inhibition was 7% in assay [5] (setting [7]); 77% (active) in assay [5] (setting [8]); 87.8% (active) in assay [5] (at 50.0 µM); 20% in assay [6] (setting [7]); 87% (active) in assay [6] (setting [8]); 88.4% (active) in assay [6] (at 50.0 µM).

(Values after PubChem BioAssay (NCI).)
